Assay results from PubChem BioAssay (Tox21).
Values without a mark were called inactive. Results filed as inconclusive are left out. The source made the active and inactive calls. Unless noted, calls come from the whole dose curve.

target: Muscarinic acetylcholine receptor M1 (Homo sapiens) (UniProt P11229); assay: Cholinergic receptor muscarinic 1 (CHRM1) small molecule agonists, cell-based qHTS assay (AID 1963589); details: CHRM1-CHO cells, agonist mode, calcium flux fluorescence; series mostly up to 76.8 µM; activation: at the top concentration; note: nearly all actives have a fitted effect of over 35% in size
Sequence (P11229 whole entry, looked up): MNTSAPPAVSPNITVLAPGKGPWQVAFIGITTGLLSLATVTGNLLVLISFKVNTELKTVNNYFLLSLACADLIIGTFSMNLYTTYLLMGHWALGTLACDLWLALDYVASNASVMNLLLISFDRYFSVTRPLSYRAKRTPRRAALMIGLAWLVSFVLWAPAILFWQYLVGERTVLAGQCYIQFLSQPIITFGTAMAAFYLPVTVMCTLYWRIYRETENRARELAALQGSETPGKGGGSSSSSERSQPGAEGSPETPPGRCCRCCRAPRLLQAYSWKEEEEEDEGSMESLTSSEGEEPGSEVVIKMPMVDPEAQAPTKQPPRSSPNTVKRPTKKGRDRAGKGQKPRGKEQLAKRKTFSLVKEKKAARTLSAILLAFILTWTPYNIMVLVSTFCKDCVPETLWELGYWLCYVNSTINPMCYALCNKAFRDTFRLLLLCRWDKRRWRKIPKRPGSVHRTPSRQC
Method in brief: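 Fluorescent calcium dye reports M1 activation in stably transfected CHO cells. Compounds, 15 concentrations, added after 1 h dye loading at 37 C; kinetic reading at 1 sec intervals.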
% is set by controls: 0 for no effect and ±100 for the full control effect.

SMILES | activation | Potency
CCC(N)(CO)CO | 0.488% | 
CC(=O)S[C@H](C(=O)N[C@H]1Cc2ccccc2[C@H]2CCC[C@@H](C(=O)O)N2C1=O)C(C)C | -0.157% | 
COC(=O)c1ccc([N+](=O)[O-])cc1 | -0.958% | 
COC(=O)Cc1cccc2ccccc12 | -0.69% | 
CCCCCCCCCCCC(=O)OC[C@@H](O)[C@H]1OC[C@H](OCCO)[C@H]1OCCO | -0.806% | 
CCCCCCCC(=O)OCCCCCC | -0.417% | 
Cc1nc2ccccc2s1 | 2.18% | 
CCO[Si](C)(C)OCC | -0.606% | 
Cc1nc(-c2ccc3c(c2)CCN(CCC2CCC(NC(=O)/C=C/c4ccc(F)cc4)CC2)CC3)no1 (stereo not drawn) | 12% [at 35.3 µM] | 
O=C(O)CCS | -0.0508% | 
CCN(CC#N)c1cccc(C)c1 | -0.92% | 
CC(C)(C)c1ccc(O)c(C(C)(C)C)c1 |  | inactive
CC12CC3CC(C)(C1)CC(N)(C3)C2 | 0.936% [at 35.3 µM] | 
O=C(/N=N/C(=O)OCc1ccccc1)OCc1ccccc1 | -0.465% | 
CC(C)C(=O)O | 1.32% | 
c1ccc2cc3c4ccccc4c4ccccc4c3cc2c1 | -0.0206% | 

SMILES | activation | Potency
CO[Si](CCCNCCC[Si](OC)(OC)OC)(OC)OC | -0.0476% | 
CCCCCCCCS(=O)(=O)Cl | 0.632% | 
Nc1ccc(S(=O)(=O)Nc2ccc(Cl)nn2)cc1 | 0.0716% [at 35.3 µM] | 
CCCCCCCCCCCCCC | -0.116% | 
O=C1CC2CC1C1CCCC21 (stereo not drawn) | -0.404% | 
CC1CNCC(C)O1 (stereo not drawn) | -0.0045% | 
Cc1ccc(C2OC[C@@H]3OC(c4ccc(C)cc4)O[C@H]([C@H](O)CO)[C@@H]3O2)cc1 (stereo partly drawn) | 0.193% | 
CCCCC(O)/C=C(C)/C=C/C=C/C(=O)N1CCCC1=O (stereo not drawn) | -0.372% [at 35.3 µM] | 
CC/C=C\CCO | 0.0887% | 
O=C(O)c1cc(=O)[nH]c(=O)[nH]1 |  | inactive
CC12CCC(C1)C(C)(C)C2O (stereo not drawn) | 0.0934% | 
O=C(C(=O)c1ccccc1)c1ccccc1 | -0.193% | 
CCOC(=O)c1cc(=O)c2c(OCC(COc3cccc4oc(C(=O)OCC)cc(=O)c34)OC(=O)[C@@H](N)CCCCN)cccc2o1 | -0.353% [at 35.3 µM] | 
COc1ccc(C)cc1 | 0.454% | 
O=S(=O)(O)CCN1CCN(CCO)CC1 | 7.64% | 

test system: not listed separately; assay: cAMP Responsive Elements (CRE) small molecule agonists, cell-based qHTS assay (AID 1963590); details: CRE-bla HEK293T, beta-lactamase FRET ratio, 3 h; series mostly up to 92.4 µM; activation: at the top concentration
Method in brief: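 Compound exposure lasted 3 h at 37 C/5% CO2 in CRE-bla HEK 293T cells grown in assay medium with 10% dialyzed FBS and 25 mM HEPES. Reporter signal came from LiveBLAzer B/G FRET substrate, 2 h, room temperature.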

SMILES | activation | Potency
CCC(N)(CO)CO | -0.102% | 
CC(=O)S[C@H](C(=O)N[C@H]1Cc2ccccc2[C@H]2CCC[C@@H](C(=O)O)N2C1=O)C(C)C | -1.41% | 
CCCCCCCCCOS(=O)(=O)O | 0.0255% | 
COC(=O)c1ccc([N+](=O)[O-])cc1 | 0.259% | 
COC(=O)Cc1cccc2ccccc12 | 0.21% | 
CCCCCCCCCCCC(=O)OC[C@@H](O)[C@H]1OC[C@H](OCCO)[C@H]1OCCO | 0.361% | 
CCCCCCCC(=O)OCCCCCC | 0.0208% | 
Cc1nc2ccccc2s1 | -0.23% | 
CCO[Si](C)(C)OCC | -1.46% | 
Cc1nc(-c2ccc3c(c2)CCN(CCC2CCC(NC(=O)/C=C/c4ccc(F)cc4)CC2)CC3)no1 (stereo not drawn) | 8.85% [at 42.5 µM] | 
O=C(O)CCS | 0.89% | 
CCN(CC#N)c1cccc(C)c1 | -0.0668% | 
CC12CC3CC(C)(C1)CC(N)(C3)C2 | 1.14% [at 42.5 µM] | 
O=C(/N=N/C(=O)OCc1ccccc1)OCc1ccccc1 | 6.51% | 
CC(C)C(=O)O | 0.228% | 
c1ccc2cc3c4ccccc4c4ccccc4c3cc2c1 | -0.237% | 
CO[Si](CCCNCCC[Si](OC)(OC)OC)(OC)OC | -0.246% | 
CCCCCCCCS(=O)(=O)Cl | -0.118% | 

SMILES | activation | Potency
C=Cc1ccccn1 | 0.206% | 
Nc1ccc(S(=O)(=O)Nc2ccc(Cl)nn2)cc1 | 0.145% [at 42.5 µM] | 
COC(=O)c1ccccc1C(=O)O | -0.129% | 
CC(=O)SC[C@@H](C)C(=O)N1CCC[C@H]1C(=O)N[C@@H](Cc1ccccc1)C(=O)O | -0.425% [at 42.5 µM] | 
CCCCCCCCCCCCCC | 0.125% | 
COc1cc(/C=C/C(=O)O[C@H]2CC[C@]34C[C@]35CC[C@]3(C)[C@@H]([C@H](C)CCC=C(C)C)CC[C@@]3(C)[C@@H]5CC[C@H]4C2(C)C)ccc1O | 0.546% [at 42.5 µM] | 
O=C1CC2CC1C1CCCC21 (stereo not drawn) | 0.124% | 
CC1CNCC(C)O1 (stereo not drawn) | -0.422% | 
Cc1ccc(C2OC[C@@H]3OC(c4ccc(C)cc4)O[C@H]([C@H](O)CO)[C@@H]3O2)cc1 (stereo partly drawn) | 0.969% | 
CCCCC(O)/C=C(C)/C=C/C=C/C(=O)N1CCCC1=O (stereo not drawn) | 0.785% [at 42.5 µM] | 
CC/C=C\CCO | 0.0248% | 
O=C(O)c1cc(=O)[nH]c(=O)[nH]1 |  | inactive
CC12CCC(C1)C(C)(C)C2O (stereo not drawn) | -1.14% | 
O=C(C(=O)c1ccccc1)c1ccccc1 | 0.659% | 
CCOC(=O)c1cc(=O)c2c(OCC(COc3cccc4oc(C(=O)OCC)cc(=O)c34)OC(=O)[C@@H](N)CCCCN)cccc2o1 | 0.486% [at 42.5 µM] | 
COc1ccc(C)cc1 | -0.0899% | 
O=S(=O)(O)CCN1CCN(CCO)CC1 | -0.361% | 

test system: not listed separately; assay: cAMP Responsive Elements (CRE) small molecule antagonists, cell-based qHTS assay (AID 1963591; active = well fitted inhibition curve with a large enough effect in the signal ratio in the repeat runs, not every such curve was filed as active; the % refers to the signal ratio); details: CRE-bla HEK293T, beta-lactamase FRET ratio; series mostly up to 92.4 µM; activity change, negative = inhibition: at the top concentration
Method in brief: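 Stimulation used NKH477 at a final 0.25 uM for 3 h in compound-treated CRE-bla HEK293T cells, seeded 18 h beforehand. Reporter activity was measured with LiveBLAzer B/G FRET substrate after 2 h at room temperature.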

SMILES | activity change, negative = inhibition | Potency
CCC(N)(CO)CO | -5.38% | 
CCCCOC(=O)CCS | 9.04% | 
CC(=O)S[C@H](C(=O)N[C@H]1Cc2ccccc2[C@H]2CCC[C@@H](C(=O)O)N2C1=O)C(C)C | 7.32% | 
COC(=O)c1ccc([N+](=O)[O-])cc1 | -1.15% | 
COC(=O)Cc1cccc2ccccc12 | 4.8% | 
CCCCCCCCCCCC(=O)OC[C@@H](O)[C@H]1OC[C@H](OCCO)[C@H]1OCCO | -0.343% | 
CCCCCCCC(=O)OCCCCCC | -2.67% | 
CCO[Si](C)(C)OCC | -1.3% | 
Cc1nc(-c2ccc3c(c2)CCN(CCC2CCC(NC(=O)/C=C/c4ccc(F)cc4)CC2)CC3)no1 (stereo not drawn) | -2.33% [at 42.4 µM] | 
O=C(O)CCS | 2.8% | 
CCN(CC#N)c1cccc(C)c1 | -16.1% | 
CC12CC3CC(C)(C1)CC(N)(C3)C2 | -7.13% [at 42.4 µM] | 
O=C(/N=N/C(=O)OCc1ccccc1)OCc1ccccc1 | 1.35% | 
CC(C)C(=O)O | 0.0572% | 
c1ccc2cc3c4ccccc4c4ccccc4c3cc2c1 | 0.248% | 
C=Cc1ccccn1 | -7.72% | 

SMILES | activity change, negative = inhibition | Potency
Nc1ccc(S(=O)(=O)Nc2ccc(Cl)nn2)cc1 | -7.18% [at 42.4 µM] | 
CC(=O)SC[C@@H](C)C(=O)N1CCC[C@H]1C(=O)N[C@@H](Cc1ccccc1)C(=O)O | 1.25% [at 42.4 µM] | 
CCCCCCCCCCCCCC | -6.76% | 
COc1cc(/C=C/C(=O)O[C@H]2CC[C@]34C[C@]35CC[C@]3(C)[C@@H]([C@H](C)CCC=C(C)C)CC[C@@]3(C)[C@@H]5CC[C@H]4C2(C)C)ccc1O | -14.8% [at 42.4 µM] | 
CC/C=C\CCOC(=O)C(C)C | 0.696% | 
O=C1CC2CC1C1CCCC21 (stereo not drawn) | -6.29% | 
CC1CNCC(C)O1 (stereo not drawn) | -2.24% | 
Cc1ccc(C2OC[C@@H]3OC(c4ccc(C)cc4)O[C@H]([C@H](O)CO)[C@@H]3O2)cc1 (stereo partly drawn) | 3.13% | 
CCCCC(O)/C=C(C)/C=C/C=C/C(=O)N1CCCC1=O (stereo not drawn) | 12% [at 42.4 µM] | 
CC/C=C\CCO | -3.69% | 
O=C(O)c1cc(=O)[nH]c(=O)[nH]1 |  | inactive
CC12CCC(C1)C(C)(C)C2O (stereo not drawn) | -6.18% | 
O=C(C(=O)c1ccccc1)c1ccccc1 | -16.9% | 
CCOC(=O)c1cc(=O)c2c(OCC(COc3cccc4oc(C(=O)OCC)cc(=O)c34)OC(=O)[C@@H](N)CCCCN)cccc2o1 | 2.24% [at 42.4 µM] | 
COc1ccc(C)cc1 | -6.51% | 
O=S(=O)(O)CCN1CCN(CCO)CC1 | -7.26% | 
